Results filed as inconclusive are left out. The source made the active and inactive calls. How the source made its calls: active means hit-call score of the fitted dose curve at least 0.9, where 1 is the maximum; inconclusive means response in the unintended direction; inactive means score below 0.9.
biological target: cAMP-dependent protein kinase catalytic subunit alpha (Homo sapiens) (UniProt P17612); assay: ERF_TW_ENZ_hPRKACA: Eurofins (ERF) Enzymatic Radiometric [10 uM ATP] LeadHunter Assay for human PKA AGC Kinase
Method: ERF_TW_ENZ_hPRKACA is a biochemical, single-readout assay that uses extracted gene-proteins in a cell-free assay. Measurements were taken 0.25 hour after chemical dosing in a 96-well plate. See PKA Human AGC Kinase Enzymatic Radiometric Assay [10 uM ATP], Panlabs.ERF_TW_ENZ_hPRKACA is an assay component calculated from the ERF_TW_ENZ_hPRKACA assay. It is designed to measure enzyme activity using a type of enzyme reporter as detected by scintillation counting with radiometry technology.Data from the assay component ERF_TW_ENZ_hPRKACA was analyzed at the assay endpoint, ERF_TW_ENZ_hPRKACA, in the positive analysis fitting direction relative to DMSO as the negative control and baseline of activity. Using a type of enzyme reporter, loss-of-signal activity can be used to understand changes in enzymatic activity as they relate to gene PRKACA. To generalize the intended target to other relatable targets, this assay endpoint is annotated to the kinase intended target family, where the subfamily is serine/threonine kinase.
Human protein kinase PKA expressed in E. coli. is used. Test compound and/or vehicle is preincubated with 23 ng/ml enzyme in modified MOPS buffer pH 7.2 at 37C for 15 minutes. The reaction is initiated by addition of 0.5 uM PKA substrate peptide, 10 uM ATP and 0.25 uCi [gamma32P]ATP for another 15 minute incubation period and terminated by further addition of 3 % H3PO4. An aliquot is removed to a 96 well multiscreen, washed with H3PO4 solution, dried and counted to determine the amount of 32P- PKA substrate peptide formed. Compounds are screened at 10 uM.Test Sample Requirements: Minimum for 1) Screen: 25 ul of 10 mM stock -OR- 1 mg (pre-weighed). 2) Dose Response: 60 ul of 10 mM stock -OR- 1 mg (pre-weighed).

AC50, active:
COc1cc(CCC(=O)CC(=O)CCc2ccc(O)c(OC)c2)ccc1O 3.01 µM, O=C(/C=C/c1ccc(O)cc1)CC(=O)/C=C/c1ccc(O)cc1 2.19 µM, COc1cc(/C=C/C(=O)CC(=O)/C=C/c2ccc(O)c(OC)c2)ccc1O 2.97 µM
